Inconclusive results are not listed. Activity calls are given as the source filed them. Unless noted, calls follow the shape of the dose curve; as a rule, active = well fitted curve in the direction sought with a large enough effect in the repeat runs; inconclusive = weak or mixed curves; inactive = no such curve, though single readings can be large; an effect the other way counts as inactive or inconclusive.

The values that follow come from PubChem BioAssay (Tox21).

Assay [1] in a line: A CellTox Green Cytotoxicity Assay to monitor cytotoxicity in HEK293 cells - 32 hour (AID 1224881). Also: nearly all actives have a fitted effect of over 40% in size. Also: potency is read from the fitted curve at half-maximal effect. An outline of the steps:
(§1)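 Cells (HEK293, 600/well) and dye reagent are dispensed together. After 5 h at 37 C, 23 nL compound is pinned in. Plates stay at 37 C for 40 h with fluorescence read at 0h, 8h, 16h, 24h, 32h and 40h.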

Assay [2] is described as follows: A CellTox Green Cytotoxicity Assay to monitor cytotoxicity in HepG2 cells - 0 hour (AID 1224882). Also: nearly all actives have a fitted effect of over 35% in size. An outline of the steps:
(§2)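 Cells and non-lytic dye reagent are dispensed together (600 HepG2 cells/well) and incubated 5 h before DMSO compound transfer. Kinetic fluorescence is then recorded in the same wells during 40 h at 37 C.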

A short description of assay [3]: A CellTox Green Cytotoxicity Assay to monitor cytotoxicity in HepG2 cells - 32 hour (AID 1224883). Also: nearly all actives have a fitted effect of over 50% in size. An outline of the steps:
as §2

Assay [4] is described as follows: qHTS RealTime-Glo MT Cell Viability Assay in HepG2 cells - 16 hour (AID 1224885). Also: nearly all actives have a fitted effect of over 50% in size. An outline of the steps:
(§3)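 HepG2 suspension premixed with RealTime-Glo reagents is plated at 600 cells per well and left 5 h at 37 C/5% CO2. Compounds in DMSO then go in, and bioluminescence reflecting viable cell number is recorded over 40 h.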

A short description of assay [5]: qHTS RealTime-Glo MT Cell Viability Assay in HEK293 cells - 24 hour (AID 1224886). Also: top concentration of the series differs between compounds; nearly all actives have a fitted effect of over 50% in size. An outline of the steps:
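Reads taken at 0, 8, 16, 24, 32 and 40 h from the same wells. HEK293 cells (600/well) carried RealTime-Glo reagents from seeding, with compound added after a 5 h settle at 37 C.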

The nature of assay [6]: qHTS RealTime-Glo MT Cell Viability Assay in HEK293 cells - 8 hour (AID 1224887). Also: top concentration of the series differs between compounds; nearly all actives have a fitted effect of over 50% in size. An outline of the steps:
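Real-time viability in HEK293: signal arises when living cells convert a prosubstrate for NanoLuc in the medium, so luminescence tracks viable cell number. Compound (23 nL, DMSO) added 5 h post-seeding; kinetic reads at 0–40 h, 37 C.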

Assay [7] in a line: A CellTox Green Cytotoxicity Assay to monitor cytotoxicity in HEK293 cells - 16 hour (AID 1224888). Also: nearly all actives have a fitted effect of over 35% in size. An outline of the steps: as §1
Assay [8] in a line: qHTS RealTime-Glo MT Cell Viability Assay in HepG2 cells - 0 hour (AID 1224889). Also: nearly all actives have a fitted effect of over 50% in size. An outline of the steps: as §3
The nature of assay [9]: A CellTox Green Cytotoxicity Assay to monitor cytotoxicity in HepG2 cells - 8 hour (AID 1224890). Also: nearly all actives have a fitted effect of over 45% in size. An outline of the steps: as §2
Assay [10] can be described thus: qHTS assay to identify small molecule antagonists of the androgen receptor (AR) signaling pathway using the MDA cell line in the presence of 0.5 nM R1881 - cell viability counter screen (AID 1259242). Also: nearly all actives have a fitted effect of over 45% in size. An outline of the steps: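 Steps: plate MDA-kb2 cells, rest 5 hr at 37C without CO2; pin in compounds in DMSO; add R1881 to 0.5 nM final; incubate 16 hr; add CellTiter-Fluor, 30 min; read fluorescence.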

The target in assay [11] is Estrogen receptor (Homo sapiens) (UniProt P03372). As to the kind of experiment: qHTS assay to identify small molecule antagonists of the estrogen receptor alpha (ER-alpha) signaling pathway using the BG1 cell line in the presence of 0.1 nM 17-beta-estradiol (AID 1259244). Also: nearly all actives have a fitted effect of over 50% in size. An outline of the steps: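 Antagonist mode: compounds in DMSO are pinned onto VM7Luc4E2 reporter cells, 0.1 nM final 17beta-estradiol is added, and after 22 h at 37C luciferase luminescence is measured with ONE-Glo.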

Assay [12] can be described thus: qHTS assay to identify small molecule phospholipidosis (PLD) inducers (AID 1259344; active = well fitted curve in the direction sought with a large enough effect; an effect the other way counts as inactive or inconclusive). Put shortly:
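Accumulated phospholipid, stained red by LipidTOX during 24 h compound treatment of HepG2 cells at 37 C, is quantified from images as pit number and intensity, normalised per cell using Hoechst-stained nuclei.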

Assay [13] in a line: qHTS assay to identify small molecule HDAC inhibitors (AID 1259364).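 Also: wild-type HCT-116 cells with endogenous class I/II HDAC activity; top concentration of the series differs between compounds; nearly all actives have a fitted effect of over 45% in size.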 An outline of the steps:
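Cells (HCT-116, wild type) are seeded at 1,500 per well, incubated overnight, treated with compound in DMSO for 2 hr, then developed with HDAC-Glo I/II reagent for 30 min at room temperature.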

A short description of assay [14]: qHTS assay to identify small molecule HDAC inhibitors - cell viability counter screen (AID 1259365). An outline of the steps:
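Counter screen in wild-type HCT-116 cells: compounds dissolved in DMSO are pin-transferred onto overnight-plated cells and left 2hr at 37C. ATP-based CellTiter-Glo luminescence then measures viable cells.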

Assay [15] in a line: qHTS assay to identify small molecule agonists of the sonic hedgehog signaling (Shh) pathway - cell viability counter screen (AID 1259366). Also: nearly all actives have a fitted effect of over 50% in size. Put shortly: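 Cells are plated at 2,000 per well and left 4hr at 37C, 5% CO2 before compound addition. After 23hr of treatment, CellTiter-Fluor reagent is added for 1hr at 37C and fluorescence is measured.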
Assay [16] is described as follows: qHTS assay to identify small molecule antagonists of the sonic hedgehog signaling (Shh) pathway - cell viability counter screen (AID 1259367). Also: nearly all actives have a fitted effect of over 55% in size. Put shortly: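 CellTiter-Fluor signal in conditioned medium-stimulated 3T3 Gli1-Luc cells, 23 hr compound exposure, 37C.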
Assay [17] is described as follows: qHTS assay to identify small molecule agonists of the sonic hedgehog signaling (Shh) pathway (AID 1259368; calls by dose curve;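 also: NIH/3T3-derived 3T3Gli1-Luc cells carrying a stable Gli1-driven firefly luciferase reporter; series mostly up to about 92 µM; nearly all actives have a fitted effect of over 15% in size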). Put shortly:
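Cells of a mouse NIH/3T3 clone stably expressing luciferase under the Gli1 transcriptional response element are exposed to test chemicals for 24 hr at 37 C. Pathway activation is detected as a rise in luminescence.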

A short description of assay [18]: A CellTox Green Cytotoxicity Assay to monitor cytotoxicity in HEK293 cells - 8 hour (AID 1224884). Also: nearly all actives have a fitted effect of over 35% in size. An outline of the steps: as §1
Assay [19] is described as follows: qHTS assay to identify small molecule antagonists of the estrogen receptor alpha (ER-alpha) signaling pathway using the BG1 cell line in the presence of 0.1 nM 17-beta-estradiol - cell viability counter screen (AID 1259241). Also: nearly all actives have a fitted effect of over 40% in size. Put shortly:
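Cells were plated and left 24 hr, compounds in DMSO were pinned in, 17beta-estradiol was added to 0.1 nM final, and after 22 hr CellTiter-Fluor reagent was added for 30 min before fluorescence was read.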

For assay [20], the target named is Androgen receptor (Homo sapiens) (UniProt P10275). As to the kind of experiment: qHTS assay to identify small molecule antagonists of the androgen receptor (AR) signaling pathway using the MDA cell line in the presence of 0.5 nM R1881 (AID 1259243). Also: nearly all actives have a fitted effect of over 50% in size. An outline of the steps: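 Stably transfected MDA-kb2 cells express luciferase from an MMTV promoter bearing both AR and GR response elements. Compounds plus 0.5 nM R1881 (final) were incubated 16 hr at 37C without CO2, then luminescence measured.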
Sequence of Androgen receptor (Homo sapiens) (P10275 whole entry, looked up): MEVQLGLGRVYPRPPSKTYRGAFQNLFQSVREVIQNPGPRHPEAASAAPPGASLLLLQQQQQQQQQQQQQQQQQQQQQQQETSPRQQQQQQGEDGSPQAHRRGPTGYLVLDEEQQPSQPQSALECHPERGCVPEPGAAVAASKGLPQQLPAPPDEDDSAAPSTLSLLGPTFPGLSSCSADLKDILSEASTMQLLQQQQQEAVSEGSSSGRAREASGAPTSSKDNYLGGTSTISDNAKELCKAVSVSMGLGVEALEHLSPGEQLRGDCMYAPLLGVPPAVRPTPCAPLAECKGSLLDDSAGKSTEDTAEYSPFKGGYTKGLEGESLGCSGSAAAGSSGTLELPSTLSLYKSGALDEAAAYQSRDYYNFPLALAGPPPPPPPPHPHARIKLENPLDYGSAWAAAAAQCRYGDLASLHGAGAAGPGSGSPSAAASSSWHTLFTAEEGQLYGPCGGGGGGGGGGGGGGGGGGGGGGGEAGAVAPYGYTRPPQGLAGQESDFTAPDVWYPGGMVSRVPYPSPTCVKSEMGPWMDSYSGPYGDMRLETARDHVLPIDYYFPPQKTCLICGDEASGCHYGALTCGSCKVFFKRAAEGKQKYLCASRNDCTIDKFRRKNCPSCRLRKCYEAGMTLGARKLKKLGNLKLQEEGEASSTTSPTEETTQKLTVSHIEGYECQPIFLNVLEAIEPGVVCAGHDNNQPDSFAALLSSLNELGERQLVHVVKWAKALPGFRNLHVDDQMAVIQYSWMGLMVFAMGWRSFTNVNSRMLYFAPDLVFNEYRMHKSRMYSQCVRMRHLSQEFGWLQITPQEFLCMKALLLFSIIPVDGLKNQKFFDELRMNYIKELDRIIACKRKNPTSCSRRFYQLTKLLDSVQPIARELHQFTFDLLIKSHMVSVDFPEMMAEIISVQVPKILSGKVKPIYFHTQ

Sequence of Estrogen receptor (Homo sapiens) (P03372 whole entry, looked up): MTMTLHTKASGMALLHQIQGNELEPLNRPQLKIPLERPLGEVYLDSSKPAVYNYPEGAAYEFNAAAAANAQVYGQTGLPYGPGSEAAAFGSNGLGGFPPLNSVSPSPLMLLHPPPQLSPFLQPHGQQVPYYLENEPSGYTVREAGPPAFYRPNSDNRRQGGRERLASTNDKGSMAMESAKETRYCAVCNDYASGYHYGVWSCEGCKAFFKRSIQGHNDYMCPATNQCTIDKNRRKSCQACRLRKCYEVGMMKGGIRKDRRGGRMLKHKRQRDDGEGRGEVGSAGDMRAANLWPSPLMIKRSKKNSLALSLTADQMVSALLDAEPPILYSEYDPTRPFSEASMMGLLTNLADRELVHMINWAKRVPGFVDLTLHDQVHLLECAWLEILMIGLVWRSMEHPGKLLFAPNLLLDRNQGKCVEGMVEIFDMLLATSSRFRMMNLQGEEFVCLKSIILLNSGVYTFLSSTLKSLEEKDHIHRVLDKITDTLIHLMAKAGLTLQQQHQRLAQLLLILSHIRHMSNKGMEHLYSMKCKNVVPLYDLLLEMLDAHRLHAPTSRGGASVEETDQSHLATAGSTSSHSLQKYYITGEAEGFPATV

As to `Cc1nnc2n1-c1sc(CCC(=O)N3CCOCC3)cc1C(c1ccccc1Cl)=NC2`, the Potency result in assay [1], in assay [3], in [4], in assay [5], in [6] and in assay [7] was “inactive” in each case. Also, the Potency entry in [8], in [9], in assay [11], in [13], in assay [15] and in assay [16] was “inactive” throughout. Besides, the call in [2], in assay [10], in [12], in [14] and in assay [17] was inactive.

With `CN(N=O)C(N)=O`, the Potency entry in assay [1], in assay [3], in assay [18], in assay [5], in [6] and in [7] was “inactive” each time. In addition, the Potency entry in [8], in assay [9], in [13] and in assay [15] was “inactive” throughout. Also, the result in [2], in [19], in [10], in [14] and in assay [17] was inactive.

For the compound `CCOC(=O)CP(=O)(OCC)OCC`, the Potency result in assay [1], in assay [3], in assay [4], in assay [5], in assay [6] and in assay [7] was “inactive” each time. The Potency entry in assay [8], in assay [9], in assay [11], in assay [13], in [15] and in assay [16] was “inactive” in each case. The outcome in assay [2], in [19], in assay [10], in assay [14] and in assay [17] was inactive.

Regarding `O=P(O)(Oc1ccccc1)Oc1ccccc1`, the Potency result in [1], in assay [3], in assay [18], in assay [6], in assay [7] and in [8] was “inactive” throughout. The Potency result in assay [9], in assay [11], in assay [13], in assay [15] and in [16] was “inactive” each time. The call in assay [2], in assay [19], in [10], in [14] and in [17] was inactive.

On to `COc1ncc(F)c2nc(S(=O)(=O)Nc3c(F)cccc3F)nn12`, for which, in assay [1], the Potency is 13.9 µM (active). Besides, the result in [2], in [19], in [10], in assay [14] and in assay [17] was inactive. Moreover, the Potency entry in assay [3], in assay [4], in [5], in assay [6], in assay [8] and in [20] was “inactive” in each case. Moreover, the Potency result in [11], in assay [13], in [15] and in assay [16] was “inactive” throughout.

For the compound `O=C(O)C(Br)CBr` (stereo unspecified), the Potency result in assay [1], in [3], in assay [4], in assay [5], in assay [6] and in assay [7] was “inactive” in each case. Further, the Potency entry in [8], in [9], in [11], in assay [13], in [15] and in [16] was “inactive” throughout. The call in assay [2], in [10], in assay [14] and in assay [17] was inactive.

As to `c1cc2c(c(N3CCNCC3)c1)OCCO2`, the Potency result in [1], in [3], in assay [18], in assay [6], in [7] and in assay [8] was “inactive” each time. For the same compound, the Potency entry in assay [9], in assay [20], in assay [11], in [13], in assay [15] and in [16] was “inactive” throughout. Moreover, the compound was classed as inactive in assay [2], in assay [10], in assay [12], in assay [14] and in assay [17].

As for `CCCCN(CCCCO)N=O`, the Potency result in assay [1], in assay [3], in assay [4], in assay [5], in assay [6] and in assay [7] was “inactive” each time. Moreover, the Potency entry in assay [8], in assay [9], in [13], in [15] and in [16] was “inactive” in each case. The compound was classed as inactive in assay [2], in assay [10], in assay [14] and in assay [17].

Regarding `NC(=O)c1cc([N+](=O)[O-])cc([N+](=O)[O-])c1`, the Potency entry in assay [1], in assay [3], in assay [18], in assay [5], in [6] and in assay [7] was “inactive” each time. Also, the Potency result in assay [8], in assay [9], in [11], in [13], in assay [15] and in [16] was “inactive” in each case. In addition, the outcome in [2], in assay [10], in assay [12], in assay [14] and in assay [17] was inactive.
